In PubChem BioAssay (NCI):
About 83,000 compounds went through this panel and 20% of them were active in at least one assay; those are over-represented in the sample as a whole.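 Negative percent growth values reflect cell death: -40 means 40% of the cells present at the start died, and -100 means all died.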 The source made the active and inactive calls. How the source made its calls: active means growth percent below 10; inactive means the rest.

tested on: MDA-MB-468 breast; assay: NCI-60 one-dose screen, 48 h (100 = growth as untreated, 0 = no growth, -100 = all killed); settings: 10 µM unless noted

| SMILES | growth |
| --- | --- |
| COc1cc2c(-c3cc4c(cc3CNCCc3ccc5c(c3)OCO5)OCO4)cccc2c(OC)c1O | -8.75% (active) |
| CCCCCCN1CCN(Cc2ccc(N(CC)CC)cc2)C(=O)C1=O | 22.9% (inactive) |
| C[C@]12C[C@H]1CC[C@]1(C)[C@@H]2CC[C@@]23C[C@H](CC[C@H]21)[C@@](O)(CO)C3 | 82.3% (inactive) |
| COc1cc(C2CC(C3C(=O)N(C)C(=O)N(C)C3=O)=NN2C=O)cc(OC)c1OC (stereo not given) | 103% (inactive) |
| Cc1cccc[n+]1C1c2ccccc2-c2ccccc21 | 68.5% (inactive) |
| NNc1c2ccccc2nc2ccccc12 | 16.4% (inactive) |
| CN1COc2ccc3ccccc3c2C1 | 111% (inactive) |
| CC(=O)c1c(Nc2ccc(F)c(F)c2F)[nH]c2c(F)cc(F)cc2c1=O | -21.9% (active) |
| COc1c(O)c2c3c(c1OC)-c1ccccc1CC3N(S(=O)(=O)c1ccc(C)cc1)CC2 (stereo not given) | 37.1% (inactive) |
| CN1CCN(c2ccc(NC(=O)c3cncnc3Nc3ccc(OCc4cccc(F)c4)c(Cl)c3)cc2)CC1 | 71.8% (inactive) |
| N#CCCN=Nc1c(O)[nH]c2ccc([N+](=O)[O-])cc12 | 99.7% (inactive) |
| CCN(CC)S(=O)(=O)c1ccc(S(=O)(=O)N2CCC[C@@H](C(=O)N3CCN(c4nc(C(C)C)no4)CC3)C2)cc1 | 12.4% (inactive) |
| CNC(=O)OC1C(O[C@H]2C[C@H]3[C@@H]4CC=C5C[C@@H](O)CC[C@]5(C)[C@H]4CC[C@]3(C)[C@H]2[C@H](C)C(=O)CCC(C)C)OCC(O)C1OC1OCC(O)C(O)C1OC(=O)c1ccc(OC)cc1 (stereo not given in full) | -0.149% (active) |
| CC(C)c1cc(CNc2nc(Nc3cc(C4CC4)[nH]n3)cc(N3CCN(C)CC3)n2)on1 | -34.8% (active) |
| COc1ccc(C2CC(c3ccc4ccccc4c3)=NN2c2nc(O)c(C3=c4cc(OC)ccc4=NC3=O)s2)cc1 (stereo not given) | -46.5% (active) |
| O=[N+]([O-])C=C(c1ccccc1)c1ccccc1 | -4.43% (active) |
| Brc1ccc(-c2cc(-c3ccc4c(c3)OCCO4)n[nH]2)s1 | 7.7% (active) |
| COc1ccc(C(=O)c2nc3ccccc3n2CC(=O)c2ccc(F)cc2)cc1 | 55% (inactive) |
| Cc1c(C(=O)NCCCc2ccccc2)sc2ncc(-c3ccc(Br)cc3)n12 | 108% (inactive) |
| O=C(Nc1ccc(C(=O)/C=C/c2ccc(N3CCOCC3)cc2)cc1)Nc1ccc([N+](=O)[O-])cc1 | 91% (inactive) |

| SMILES | growth |
| --- | --- |
| COc1cc(C(=O)NC(=S)Nc2ccc3ccccc3c2)cc(OC)c1OC | 95.5% (inactive) |
| O=C1c2ccccc2-c2nnc(-c3ccc(Br)cc3)cc21 | 20.3% (inactive) |
| COc1ccc(C2CC(c3ccc(Cl)cc3)=NN2/C=C2\SC(=S)N(NC(=O)Cc3ccccc3Nc3c(Cl)cccc3Cl)C2=O)cc1 (stereo not given) | 75.2% (inactive) |
| Cc1ccc(NC(=O)/C=C/c2ccc(OCCCOc3ccc4c(C)cc(=O)oc4c3)cc2)cc1 | 77.5% (inactive) |
| CC(C)C(=O)c1ccc(Cl)s1 | 91.6% (inactive) |
| N#CN1CC[C@H](C(=O)Nc2ncc(-c3ccccc3)s2)C1 | -49.9% (active) |
| C=CCN=C1NC(=O)/C(=C/c2cc(C(C)(C)C)c(O)c(C(C)(C)C)c2)S1 | 43.4% (inactive) |
| COc1ccc(S(=O)(=O)N(Cc2ccc3c(n2)C=CC(C)(C)O3)C2CCC2)cc1OC | -8.27% (active) |
| O=C1C(Cl)=C(Nc2ccccc2)C(=O)c2ccccc21 | -77.8% (active) |
| COc1cc(Cl)c(C)cc1NC(=O)c1cc2ccccc2cc1O | -8.5% (active) |
| O=c1c2cccc3c(N4CCCC4)ccc(c32)c2nc3ccccc3n12 | 80.3% (inactive) |
| COc1ccc2c(c1)C(c1c[nH]c3ccccc13)(c1c[nH]c3ccccc13)CCO2 | 35% (inactive) |
| COC(=O)[C@H](C)NC(=O)c1ccc(NC(=O)c2[nH]c(C)c(Cl)c2Cl)c(OCCN)c1 | 107% (inactive) |
| CCOC(=O)Nc1cc2c(c(N)n1)N=C(c1ccccc1)CO2 | 2.06% (active) |
| COc1ccc(C2CC(c3ccc(Nc4ccnc5cc(Cl)ccc45)cc3)=NN2c2ccccc2)cc1 (stereo not given) | 101% (inactive) |
| O=S(=O)(NCCNc1nccc(-c2c(-c3ccc(F)c(O)c3)nc3sccn23)n1)c1ccc(F)cc1 | 29.3% (inactive) |
| CC[C@]12C=CCN3CC[C@@]4(c5ccc(OC)cc5N(C)[C@H]4[C@@](O)(C(=O)OC)[C@@H]1OC(=O)CCC[P+](c1ccccc1)(c1ccccc1)c1ccccc1)[C@@H]32 | -75.6% (active) |
| O=C(Nc1cccc(-n2cc(-c3ccncc3)c(-c3ccc(O)c(Cl)c3)n2)c1)c1ccc(N2CCOCC2)c(C(F)(F)F)c1 | 65.9% (inactive) |
| COc1ccc(/C=N\NC(=O)c2ccc3nc(-c4ccc(Br)cc4)[nH]c3c2)cc1 | 32.1% (inactive) |
| CC(C)=CCC[C@](C)(O)[C@H]1CC[C@]2(C)[C@@H]1CC[C@@H]1[C@@]3(C)CC/C(=N/O)C(C)(C)[C@@H]3CC[C@]12C | -26.3% [100 µM] (active) |
